Unmarked numbers belong to inactive results. Inconclusive results are not listed. Calls of active or inactive are those of the source. Unless noted, no stated cut-off is given here; in the data, active means fluorescence slope change above about 50%; inconclusive means mostly about 31% to 49%; inactive means weaker than that.

In one assay the target is ATP-dependent translocase ABCB1 (Homo sapiens) (UniProt P08183). The assay can be described thus: MDR1 (ABCB1) efflux transporter inhibition, cell-based (AID 377). The note with it: MDR1-expressing cells, fluorescent substrate accumulation slope; active compounds read high; concentration not given here.
Chain of ATP-dependent translocase ABCB1 (Homo sapiens) (P08183 whole entry, looked up): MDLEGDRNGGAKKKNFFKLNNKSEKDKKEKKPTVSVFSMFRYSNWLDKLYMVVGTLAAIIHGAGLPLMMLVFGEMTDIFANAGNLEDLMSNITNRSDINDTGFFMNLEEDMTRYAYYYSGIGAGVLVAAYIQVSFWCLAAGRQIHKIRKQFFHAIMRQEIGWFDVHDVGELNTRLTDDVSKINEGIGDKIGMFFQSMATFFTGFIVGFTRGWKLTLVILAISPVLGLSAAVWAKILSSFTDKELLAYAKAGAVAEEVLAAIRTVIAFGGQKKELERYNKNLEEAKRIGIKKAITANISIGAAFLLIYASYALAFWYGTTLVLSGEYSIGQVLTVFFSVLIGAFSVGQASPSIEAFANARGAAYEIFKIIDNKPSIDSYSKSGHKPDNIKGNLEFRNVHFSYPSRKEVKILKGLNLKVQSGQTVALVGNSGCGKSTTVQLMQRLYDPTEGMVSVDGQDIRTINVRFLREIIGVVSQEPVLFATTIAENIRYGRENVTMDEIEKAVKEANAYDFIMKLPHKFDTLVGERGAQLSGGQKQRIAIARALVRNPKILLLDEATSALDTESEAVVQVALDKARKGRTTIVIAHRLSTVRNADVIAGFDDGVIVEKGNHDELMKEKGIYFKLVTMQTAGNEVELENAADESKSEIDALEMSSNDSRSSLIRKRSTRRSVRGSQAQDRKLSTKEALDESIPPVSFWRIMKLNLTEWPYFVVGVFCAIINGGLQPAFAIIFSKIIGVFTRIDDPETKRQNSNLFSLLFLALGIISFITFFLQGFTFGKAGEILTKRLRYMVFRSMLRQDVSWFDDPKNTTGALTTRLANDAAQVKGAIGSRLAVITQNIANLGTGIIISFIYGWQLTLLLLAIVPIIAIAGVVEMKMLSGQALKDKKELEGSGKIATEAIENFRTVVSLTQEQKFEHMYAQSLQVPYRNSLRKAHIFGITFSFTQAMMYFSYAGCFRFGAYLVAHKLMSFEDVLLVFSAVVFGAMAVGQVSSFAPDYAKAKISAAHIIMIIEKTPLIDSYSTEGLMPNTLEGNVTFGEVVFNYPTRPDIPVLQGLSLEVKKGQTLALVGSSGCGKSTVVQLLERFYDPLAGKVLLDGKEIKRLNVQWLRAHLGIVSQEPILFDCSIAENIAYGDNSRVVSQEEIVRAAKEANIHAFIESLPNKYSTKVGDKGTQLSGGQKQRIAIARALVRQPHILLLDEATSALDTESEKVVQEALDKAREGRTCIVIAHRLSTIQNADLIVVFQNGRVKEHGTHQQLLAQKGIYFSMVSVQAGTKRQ
For `CCN1C[C@]2(COC)CC[C@H](O)[C@@]34C5C[C@H]6C(OC)C5[C@](O)(C[C@H]6OC)C(O)(C(OC)C23)[C@@H]14` (stereo partly drawn), the fluorescence slope change is -9.9%.
Turning to `C=C(C(=O)OC1CC2[C@@H]3O[C@@H]3[C@@H](C1)N2C)c1ccccc1` (stereo partly drawn), the fluorescence slope change was 4.6%.
With `CN1CCC2=C[C@@H](O)C3OC(=O)c4cc5c(cc4C3[C@H]21)OCO5` (stereo partly drawn), the fluorescence slope change was 1.8%.
Take `CCC1C2CC3[C@@H]4N(C)c5ccccc5[C@]45CC(C2[C@H]5O)N3[C@@H]1O` (stereo partly drawn): the fluorescence slope change is 67.5% (active).
On to `CC[C@H](CO)NC(=O)[C@@H]1C=C2c3cccc4[nH]cc(c34)C[C@H]2N(C)C1`, for which the fluorescence slope change is 0.6%.
For `NCC1OC(OC2C(N)CC(N)C(O)C2O)C(N)C(O)C1O` (stereo not drawn), the fluorescence slope change was 14.1%.
With `NCCC(O)C(=O)NC1CC(N)C(OC2OC(CN)C(O)[C@H](O)[C@@H]2N)[C@H](OC2O[C@H](CO)[C@@H](O)[C@@H]2O)[C@@H]1O` (stereo partly drawn), the fluorescence slope change was 51.6% (active).
For `CC[C@@H](C)C(=O)O[C@H]1[C@H](O)[C@H]2[C@@H](CN3C[C@@H](C)CC[C@H]3[C@@]2(C)O)C2C[C@]34O[C@@]5(O)[C@@H](OC(=O)C(C)(O)CC)CC[C@@]3(C)[C@@H]5[C@@H](OC(C)=O)[C@@H](OC(C)=O)[C@H]4[C@@]21O` (stereo partly drawn), the fluorescence slope change was 24.2%.
On to `C=C(C)[C@@H]1[C@H]2OC(=O)[C@@H]1[C@]1(O)C[C@H]3O[C@]34C(=O)OC2[C@]14C` (stereo partly drawn), for which the fluorescence slope change was 18.3%.
Consider `CN(CC(=O)O)/C(N)=N/P(=O)(O)O`, for which the fluorescence slope change is 63.4% (active).
On the same count and under the same terms, in the case of `CCN1C[C@]2(C)CC[C@H](O)C34C5C[C@H]6C(O)C5[C@](O)(C[C@@H]6OC)C(CC32)[C@@H]14` (stereo partly drawn) it was -10.1%.
On the same count and under the same terms, the result for `COc1cc2c(cc1O)C1Cc3ccc(OC)c(O)c3CN1CC2` (stereo not drawn) reads 144% (active); that for `CCN(CC)C(=O)N[C@H]1C=C2c3cccc4[nH]cc(c34)C[C@H]2N(C)C1`, 136% (active); that for `CC1OC(OC2/C=C/C=C/C=C/C=C/CC/C=C/C=C/[C@H](C)[C@@H](O)[C@@H](C)[C@H](C)OC(=O)CC(O)CC(O)CC(O)CCC(O)C(O)C[C@]3(O)CC(O)C(C(=O)O)C(C2)O3)C(O)C(N)C1O` (stereo partly drawn), 108% (active).
In the case of `C[C@@H]1CCC2[C@H](C)C3CC[C@@]4(O)[C@@H]5CC(=O)[C@H]6CC(=O)CC[C@]6(C)C5C[C@H]4[C@@H]3CN2C1` (stereo partly drawn), the fluorescence slope change is 16.8%.
Same read-out and setting: the result for `CC(=O)O[C@@H]1CC(O[C@@H]2C(C)OC(O[C@@H]3C(C)OC(OC4CCC5(C)C(CCC6C5CC(O)C5(C)C(C7=CC(=O)OC7)CCC65O)C4)C[C@H]3O)C[C@H]2O)OC(C)[C@H]1OC1OC(CO)[C@@H](O)[C@@H](O)[C@@H]1O` (stereo partly drawn) reads 3%; that for `C[C@H](N)[C@@H](O)c1ccc(O)c(O)c1`, 17.7%; that for `CO[C@@H]1C=C2CCN(C)[C@@H]2C2c3cc4c(cc3C(=O)OC21)OCO4` (stereo partly drawn), 12.6%.
Still for that read-out and setting: in the case of `COC(C)C(O)(C(=O)OCC1=CCN2CC[C@H](O)[C@@H]12)C(C)C` (stereo partly drawn) it was 29%.
`CN(C)Cc1c[nH]c2c(OCc3ccccc3)cccc12`: the fluorescence slope change was 61.1% (active).
On the same count and under the same terms, the result for `CN1[C@@H]2CCC[C@H]1CC(=O)C2` reads 53.5% (active); that for `C=C[C@@H]1CN2CCC1C[C@@H]2[C@@H](O)c1ccnc2ccccc12` (stereo partly drawn), 13.4%.
On to `C=C1C2C[C@@]3(C4CC5C6(C3C[C@@H]2O)[C@@H](O)CC[C@@]5(C)CN(CC)[C@H]46)[C@@H]1O` (stereo partly drawn), for which the fluorescence slope change is 24.6%.
On to `CN1[C@@H](C[C@@H](O)c2ccccc2)CCC[C@H]1C[C@H](O)c1ccccc1`, for which the fluorescence slope change was 85.7% (active).
On the same count and under the same terms, the result for `C#C[C@]1(O)CCC2C3CCC4=CC(=O)CC[C@]4(C)C3CC[C@@]21C` (stereo partly drawn) reads 63.9% (active); that for `CCOC(=O)NC1=C(N2CC2)C(=O)C(NC(=O)OCC)=C(N2CC2)C1=O`, 17.2%.
Still for that read-out and setting: the result for `CCN1C[C@]2(COC)CC[C@H](OC)[C@]34C5C[C@@H]6[C@@H](OC)CC7(OCO[C@]7([C@H]13)[C@@H](O)C24)C5[C@H]6OC` (stereo partly drawn) reads 13%; that for `COc1cc(C(=O)OC2CC3CCC(C2)N3C)ccc1O` (stereo not drawn), 5.8%; that for `CN1CCc2cc3c(c4c2C1Cc1ccccc1-4)OCO3` (stereo not drawn), 11.3%.
For `C=C[C@]12CN(C)C3C4COC(CC41)[C@]1(C(=O)Nc4ccccc41)[C@@H]32` (stereo partly drawn), the fluorescence slope change was 13.5%.

System in a further assay: not listed separately
The assay can be described thus: circadian clock period modulators, cell-based, LOPAC library, luminescence reporter (AID 2774; call rule not given here;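 further: values are relative to mean of DMSO wells on each plate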). The settings on record: circadian reporter cells, at 7 µM, actives lie on both sides.
Consider `CCCn1c(C)c(C(=O)c2ccc3ccccc3c2)c2ccccc21`, for which the period change was -0.02 h.
Same read-out and setting: the result for `COc1cc(CC(C)N)c(OC)cc1I` (stereo not drawn) reads -0.11 h; that for `CCN(CC)C(=O)N[C@H]1C=C2c3cccc4[nH]cc(c34)C[C@H]2N(C)C1`, 0.33 h.

System in another assay: not listed separately
The assay can be described thus: hESC survival regulators, cell-based (AID 493140; call rule not given here;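 further: cells exposed to compounds for four days before counting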). The settings on record: human embryonic stem cell survival screen; active compounds read high.
In the case of `CC1CCC2(NC1)O[C@H]1C[C@H]3[C@@H]4CC=C5C[C@@H](O)CC[C@]5(C)[C@H]4CC[C@]3(C)[C@H]1[C@@H]2C` (stereo partly drawn), the survival is 4.83.
On the same count and under the same terms, in the case of `CCC[C@@H]1C[C@@H](C(=O)N[C@H]([C@@H](C)O)[C@H]2O[C@H](SC)[C@H](O)[C@@H](O)C2O)N(C)C1` (stereo partly drawn) it was 18.3; in that of `CCCCCCCCCCCCCCC[C@@H](O)[C@@H](N)COP(=O)(O)O`, 93.8; in that of `CCN1C[C@]2(COC)CC[C@H](O)[C@@]34C5C[C@H]6C(OC)C5[C@](O)(C[C@H]6OC)C(O)(C(OC)C23)[C@@H]14` (stereo partly drawn), 4.
With `CN1CCC2=C[C@@H](O)C3OC(=O)c4cc5c(cc4C3[C@H]21)OCO5` (stereo partly drawn), the survival was 6.42.
Still for that read-out and setting: in the case of `CCC1C2CC3[C@@H]4N(C)c5ccccc5[C@]45CC(C2[C@H]5O)N3[C@@H]1O` (stereo partly drawn) it was 5.33; in that of `NCCC(O)C(=O)NC1CC(N)C(OC2OC(CN)C(O)[C@H](O)[C@@H]2N)[C@H](OC2O[C@H](CO)[C@@H](O)[C@@H]2O)[C@@H]1O` (stereo partly drawn), 4.17; in that of `CC[C@@H](C)C(=O)O[C@H]1[C@H](O)[C@H]2[C@@H](CN3C[C@@H](C)CC[C@H]3[C@@]2(C)O)C2C[C@]34O[C@@]5(O)[C@@H](OC(=O)C(C)(O)CC)CC[C@@]3(C)[C@@H]5[C@@H](OC(C)=O)[C@@H](OC(C)=O)[C@H]4[C@@]21O` (stereo partly drawn), 6.33.
As for `N#CC(C#N)=Cc1cc(O)c(O)c([N+](=O)[O-])c1`, the survival was 100.
Turning to `C=C(C)[C@@H]1[C@H]2OC(=O)[C@@H]1[C@]1(O)C[C@H]3O[C@]34C(=O)OC2[C@]14C` (stereo partly drawn), the survival is 4.
The same measure, in the same setting: the result for `CCN1C[C@]2(C)CC[C@H](O)C34C5C[C@H]6C(O)C5[C@](O)(C[C@@H]6OC)C(CC32)[C@@H]14` (stereo partly drawn) reads 6.75; that for `COc1cc2c(cc1O)C1Cc3ccc(OC)c(O)c3CN1CC2` (stereo not drawn), 1.58.
The same measure, in the same setting: the result for `CCN(CC)C(=O)N[C@H]1C=C2c3cccc4[nH]cc(c34)C[C@H]2N(C)C1` reads 19.8.
In the case of `CC1OC(OC2/C=C/C=C/C=C/C=C/CC/C=C/C=C/[C@H](C)[C@@H](O)[C@@H](C)[C@H](C)OC(=O)CC(O)CC(O)CC(O)CCC(O)C(O)C[C@]3(O)CC(O)C(C(=O)O)C(C2)O3)C(O)C(N)C1O` (stereo partly drawn), the survival is 8.92.
With `CO[C@@H]1C=C2CCN(C)[C@@H]2C2c3cc4c(cc3C(=O)OC21)OCO4` (stereo partly drawn), the survival is 4.75.
In the case of `COC(C)C(O)(C(=O)OCC1=CCN2CC[C@H](O)[C@@H]12)C(C)C` (stereo partly drawn), the survival was 1.33.
For the molecule `CCN(CC)C(=O)N[C@H]1C[C@@H]2c3cccc4[nH]cc(c34)C[C@H]2N(C)C1`, the survival is 6.
`O=P(O)(O)Cc1ccccc1`: the survival is 126.
As for `CC(=O)OC(C)C(C)C(=O)OC[C@]12C(C)[C@H]3O[C@@H]1C[C@]1(C)C(=CCC4[C@@]5(C)CCC(OC6O[C@H](C(=O)O)[C@H](O[C@H]7O[C@@H](CO)[C@@H](O)[C@@H](O)[C@@H]7O)[C@H](O)[C@H]6O[C@@H]6OO[C@@H](O)[C@H](O)[C@@H]6O)[C@](C)(CO)C5CC[C@]41C)[C@@H]2CC3(C)C` (stereo partly drawn), the survival is 2.17.
On to `CCCCC[C@@H](/C=C/C=C\CCCCCCCCCC(=O)O)OO`, for which the survival was 112.
As to `C=C1C2C[C@@]3(C4CC5C6(C3C[C@@H]2O)[C@@H](O)CC[C@@]5(C)CN(CC)[C@H]46)[C@@H]1O` (stereo partly drawn), the survival was 5.92.
The same measure, in the same setting: the result for `C#C[C@]1(O)CCC2C3CCC4=CC(=O)CC[C@]4(C)C3CC[C@@]21C` (stereo partly drawn) reads 10.7; that for `CCN1C[C@]2(COC)CC[C@H](OC)[C@]34C5C[C@@H]6[C@@H](OC)CC7(OCO[C@]7([C@H]13)[C@@H](O)C24)C5[C@H]6OC` (stereo partly drawn), 6.42; that for `COc1cc(C(=O)OC2CC3CCC(C2)N3C)ccc1O` (stereo not drawn), 1.67.
As to `C=C[C@]12CN(C)C3C4COC(CC41)[C@]1(C(=O)Nc4ccccc41)[C@@H]32` (stereo partly drawn), the survival was 4.

Source of the values: PubChem BioAssay.
